# PME-1 inh – PME-1 inhibitors via competitive probe labeling, primary screen, biochemical, fluorescence polarization, FP-Rh probe, HTS. Protein phosphatase methylesterase 1 (Homo sapiens), Q9Y570. recombinant PME-1. inhibition, % at 5.9 µM. hit rate 0.53% among 320,000. AID 2130, 2009;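 active = inhibition above the campaign mean of all compounds plus 3 SD, cut at about 26% in these data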;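 note: competitive labeling of PME-1 active site by serine hydrolase directed probe; 0% = PME-1 with DMSO and 100% = wells lacking PME-1 enzyme; inhibitors block probe labeling so polarization falls and inhibition rises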
# PREPL inhibitor – PREPL enzyme inhibitors, primary screen, biochemical, fluorescence polarization; hit rate 0.68% among 320,000; AID 2751, 2010; inhibition, % at 5.96 µM; recombinant PREPL, fluorescence polarization activity-based probe; in the data active = inhibition above about 43%;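 note: 0% = enzyme with DMSO and 100% = wells lacking enzyme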
# Fam108B inh – mouse Fam108B serine hydrolase inhibitors, primary screen, counter-screen for RBBP9 inhibitor project, biochemical, fluorescence polarization; recombinant Fam108B, FP-Rh probe fluorescence polarization; inhibition, % at 9.51 µM; hit rate 0.33% among 300,000;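 active = inhibition above the screen mean inhibition plus 3 SD, computed separately per campaign, cut at about 18% in these data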;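 note: inhibitors lower polarization as less probe binds the enzyme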
# GSTO1 inh – inhibitors of recombinant GSTO1, primary screen, counter-screen for RBBP9 inhibitor project, biochemical, fluorescence polarization; Glutathione S-transferase omega-1 (Homo sapiens), P78417; activity-based probe fluorescence polarization; inhibition, % at 5.96 µM; hit rate 1.1% among 300,000;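 active = inhibition above the campaign mean inhibition plus 3 SD, cut at about 35% in these data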;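 note: 0% = GSTO1-1 with DMSO and 100% = wells lacking GSTO1-1 enzyme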
# LYPLA2 inh – LYPLA2 inhibitors, primary screen, counter-screen for PME1 inhibitor project, biochemical, fluorescence polarization, FP-Rh probe ABPP; hit rate 0.38% among 320,000; inhibition, % at 5.9 µM; Acyl-protein thioesterase 2 (Homo sapiens), O95372; recombinant LYPLA2;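 active = inhibition above the screen-wide mean plus 3 SD, limit set per campaign, cut at about 26% in these data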;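 note: 0% = LYPLA2 with DMSO and 100% = wells lacking LYPLA2 enzyme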
# Target sequence (O95372 whole entry, looked up): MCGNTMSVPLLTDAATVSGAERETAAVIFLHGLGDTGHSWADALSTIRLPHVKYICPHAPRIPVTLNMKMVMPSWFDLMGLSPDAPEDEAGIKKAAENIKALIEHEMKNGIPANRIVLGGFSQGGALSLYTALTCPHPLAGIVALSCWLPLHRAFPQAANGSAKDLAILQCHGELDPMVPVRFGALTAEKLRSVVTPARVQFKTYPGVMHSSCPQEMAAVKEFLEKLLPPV
# LYPLA1 counter – LYPLA1 inhibitors, primary screen, counter-screen for PME1 inhibitor project, biochemical, fluorescence polarization, FP-Rh probe ABPP. inhibition, % at 5.9 µM. hit rate 0.16% among 320,000. Acyl-protein thioesterase 1 (Homo sapiens), O75608. AID 2174, 2009. recombinant LYPLA1;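 active = inhibition above the mean of all tested compounds plus 3 SD, set per campaign, cut at about 14% in these data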;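 note: inhibitors block serine hydrolase probe labeling of LYPLA1 so polarization falls; 0% = enzyme with DMSO and 100% = wells lacking LYPLA1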
# LYPLA1 conf – LYPLA1 inhibitors, retest, confirmation, counter-screen for PME1 inhibitor project, biochemical, fluorescence polarization, FP-Rh probe ABPP; shares compounds with LYPLA1 counter; hit rate 69% among 480; recombinant LYPLA1; inhibition, % at 5.9 µM;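 active = mean inhibition across replicates above the hit cutoff set in the primary screen, cut at about 15% in these data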;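 note: loss of FP-Rh probe labeling of LYPLA1 seen as lower polarization; 0% = LYPLA1 with DMSO and 100% = wells lacking LYPLA1 enzyme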
# Starred values were filed as active, the others as inactive; nt = no result shown; ! = repeats disagree. This is a sample that favours compounds with a hit; in the whole collection about 2% have one here.
SMILES,PME-1 inh,PREPL inhibitor,Fam108B inh,GSTO1 inh,LYPLA2 inh,LYPLA1 counter,LYPLA1 conf
Oc1ccc(-c2nc(-c3ccc(F)cc3)c(-c3ccncc3)[nH]2)cc1,-3,6,4,-10,2,3,nt
CCOC(=O)C1(O)CSc2nc3sc(C(=O)O)c(C)c3c(=O)n21 (centres undefined),4,9,-2,2,13,14*,5
COc1ccc(NC(=O)CN(C)C(=O)CSc2nc3ccccc3s2)cc1,-9,0,0,-21,-9,-6,nt
O=C(C[n+]1ccccc1)N/N=C/c1ccc(Cl)c(Cl)c1,-4,-15,-2,7,4,1,nt
O=[N+]([O-])c1ccc(Cl)c(S(=O)(=O)Nc2cccc(-c3ccc(N4CCCC4)nn3)c2)c1,11,11,5,3,3,1,nt
O=C(CCNc1ccc(Cc2ccncc2)cc1)c1cccc([N+](=O)[O-])c1,11,19,7,6,20,18*,36*
O=C(CSc1nccn1Cc1ccco1)Nc1ccccc1,2,-2,-2,-5,3,0,nt
COc1ccc(N)c2c1C(=O)c1ccccc1C2=O,18,20,12,14,15,20*,14*
Cc1n[nH]c(C)c1N1C(=O)c2cccc3c(N4CCCCCC4)ccc(c23)C1=O,17,23,8,13,22,20*,19*
CNc1oc(-c2ccccc2Cl)nc1C#N,-4,-13,2,0,0,3,nt
C=CCSc1nnc(CCCCCN2C(=O)c3cccc4cccc(c34)C2=O)o1,-2,9,-1,1,10,27*,39*
CCCCc1cc(=O)oc2cc(OCc3nn[nH]n3)c(Cl)cc12,0,-5,5,-7,17,22*,21*
C=C[C@]1(C)C[C@@H](OC(=O)CSCCN(CC)CC)[C@]2(C)C(C)CC[C@]3(CCC(=O)[C@H]32)[C@@H](C)[C@@H]1O (some centres undefined),-3,30,2,4,0,15*!,3
Cc1cc(SCC(=O)Nc2cccc(S(=O)(=O)NC3=NCCCCC3)c2)nc2ccccc12,7,1,-7,-29,1,19*,29*
COc1ccc(OC)c2c1C(=O)c1ccccc1C2=O,28*,14,16,10,22,22*,4
CCOc1ccc2cc(C3CC(c4ccco4)=NN3S(C)(=O)=O)c(=O)[nH]c2c1 (centres undefined),6,10,0,-1,1,-2,nt
COc1ccc(-c2nc(CC(=O)Nc3cccc(S(=O)(=O)NC4=NCCC4)c3)cs2)cc1,-2,-8,nt,nt,2,16*,-1
CCOC(=O)c1ccc(N2C(=O)c3n[nH]c(C)c3C2c2ccc(OC)c(OC)c2)cc1 (centres undefined),0,-29,-5,-2,9,29*,42*
CSC(=NC#N)N1CCN(c2ccc([N+](=O)[O-])cc2)CC1,1,9,3,3,14,19*,24*
COc1cc(CNc2ccc(O)cc2)cc(Br)c1OCc1ccccc1F,42*,7,9,86*,18,18*,-1
O=C(O)CCCCCCCCCCCc1ccccc1,0,5,3,6,26,18*,27*
Cc1ccc(C2CC(=O)Oc3cc(O)ccc32)cc1 (centres undefined),23,15,15,27,23,22*,18*
Cc1ccc(C(=O)N2CCN(Cc3nc4sc5c(c4c(=O)[nH]3)CCCC5)CC2)cc1,1,8,1,4,4,3,nt
COc1ccccc1N1CCN(C2CCCCC2NS(=O)(=O)c2ccccc2)CC1 (centres undefined),10,23,-1,3,5,4,nt
